Screens as filed in PubChem.
PfHsp90 yeast 2 – reduces growth (ATP signal) of yeast expressing P. falciparum Hsp90 | S. cerevisiae expressing PfHsp90, BacTiter-Glo ATP, 48 h; yeast lacking PDR1 and PDR3 efflux regulators | inhibition, % at 9.4 µM | 0.32% of 310,000 active | AID 504621;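 active means every replicate shows inhibition above about 80%, whatever the replicate mean, limit read from the data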;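 further: 0% = DMSO neutral controls and 100% = 20 µM radicicol positive controls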
NALP1 inh – blocks the NALP1 inflammasome reconstituted in yeast | 0.61% of 280,000 active | S. cerevisiae NALP1/ASC/caspase-1 growth, X-gal OD620, 72 h | inhibition, % at 10 µM | AID 2071; in the data active means inhibition mostly above about 24%, no sharp cut-off; inactive means mostly below about 32%
SKKanGAS inh – SKKanGAS growth inhibition. S. pyogenes SKKanGAS, kanamycin growth, BacTiter-Glo, 6 h. inhibition, % at 7.5 µM. 1.3% of 300,000 active;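 active means mean replicate score, as percent of positive control median, at least 50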;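 further: strain carries kanamycin resistance gene driven by streptokinase promoter and grows in 40 µg/ml kanamycin; loss of luminescence reflects streptokinase promoter inhibition or plain growth inhibition; 0% = median of DMSO wells and 100% = positive control at its reference dose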
TIM10 inh – inhibits growth of TIM10 yeast strain | S. cerevisiae TIM10 strain growth, BacTiter-Glo luminescence, 24 h | AID 463195 | 1.4% of 330,000 active | inhibition, % at 10 µM;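 active means inhibition of 40% or more at the single tested concentration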;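 further: wild-type TIM10 isogenic control strain grown at permissive 25 °C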
tim23-1 inh – tim23-1 yeast growth inhibition; S. cerevisiae tim23-1 growth, BacTiter-Glo luminescence, 24 h; inhibition, % at 20 µM; 1.3% of 330,000 active;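 active means growth inhibition of the mutant yeast at or above 50%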;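 further: temperature-sensitive mutant grown at 25 °C; plate controls were DMSO-treated mutant yeast for no effect and medium wells lacking yeast for full effect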
tim10-1 inh – inhibits growth of tim10-1 mutant yeast; S. cerevisiae tim10-1 ts strain growth, BacTiter-Glo, 24 h; inhibition, % at 20 µM; 2.2% of 330,000 active; AID 463190;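 active means inhibition of at least 40%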;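 further: mutant grown at 25 °C; 0% = DMSO wells with yeast and 100% = wells holding no yeast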
tim10-1 confirm – tim10-1 yeast growth inhibition, confirmed | shares compounds with tim10-1 inh | S. cerevisiae tim10-1 ts strain growth, BacTiter-Glo, 24 h | inhibition, % at 20 µM | 56% of 7,400 active | AID 463213;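 active means inhibition of yeast growth at or above a set limit in either of two repeat tests at 20 µM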;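 further: tim10-1 mutant grown at permissive 25 °C to find synthetic lethal compounds; 0% = DMSO yeast wells and 100% = medium wells without yeast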
Starred values were filed as active, the others as inactive; u = inconclusive; x = no result given. A selection: hits, their analogues and other compounds. The true share with any hit is near 4.8%.

SMILES	PfHsp90 yeast 2	NALP1 inh	SKKanGAS inh	TIM10 inh	tim23-1 inh	tim10-1 inh	tim10-1 confirm
CCCn1c(=O)c(C(=O)N/N=C/c2ccccc2F)c(O)c2ccccc21	x	-2	15	20	-18	12	x
Cc1cc(C(=O)Nc2ccc(N3CCOCC3)c3nonc23)ccc1[N+](=O)[O-]	-26	9	5	10	1	-27	x
COc1ccc(C)cc1NC(=O)CNC(=O)Cn1ccc2ccccc2c1=O	8	1	-3	7	-1	8	x
COc1ccccc1N1CCN(C(=O)c2cc(-c3ccc(F)cc3)[nH]c2C)CC1	3	8	2	14	40	43*	41*
Cc1ccc2c(nc3s/c(=C\c4ccc(-c5ccccc5C(=O)O)o4)c(=O)n32)c1C	-46	12	26	33	47	46*	18
COc1ccc2c(c1)c1ncn(CCN3CCCC3)c(=O)c1n2C	-21	9	3	-21	4	17	x
O=C(NC(=S)NCCC1=CCCCC1)c1cncc(Br)c1	-53	-5	-7	27	30	42*	24
FC(F)(F)c1ccncc1-c1nnnn1-c1ccc(Cl)cc1	2	14	-12	8	-3	6	x
Cc1ccc2c(nc3s/c(=C/c4cccs4)c(=O)n32)c1C	-3	13	x	x	x	x	x
CC(=O)c1ccc(NS(=O)(=O)c2ccc(-c3cnc(C4CC4)o3)cc2)cc1	-18	-12	9	6	20	11	x
CCOC(=O)COc1ccc(/C=C/[N+](=O)[O-])c(OCC(=O)OCC)c1	1	3	0	22	41	42*	49*
CC[n+]1c(/C=C2/C=C(C)CC(C)C2)sc2ccccc21 (stereo not given)	-2	-6	-8	39	32	48*	26
O=C(CNC(=O)c1cccc(Br)c1)N/N=C/c1cc(Br)cc(Br)c1O	-31	-13	u	32	40	28	x
CC(C)(C)NC(=O)C(c1ccncc1)N(Cc1ccco1)C(=O)c1ccc(-c2ccccc2)[nH]1 (stereo not given)	x	18	-4	25	35	52*	42*
Cc1ccc(C2CC(=O)NC(SCc3ccccc3)=C2C#N)cc1 (stereo not given)	8	10	1	22	27	24	x
COc1ccc(-c2oc3ncnc(NCCCN(C)C)c3c2-c2ccc(OC)cc2)cc1	-7	22	1	19	17	40*	42*
Cc1nc(-c2ccccc2)cc(-c2ccccc2)n1	-23	x	-6	15	16	17	x
CCn1nc(C)c(NC(=O)c2cnn3c(C(F)F)cc(-c4ccccc4)nc23)c1C	-31	-17	-13	19	19	42*	16
O=c1[nH]c(=O)n(Cc2ccco2)c2c1C(C(F)(F)F)(C(F)(F)F)N=C(c1ccc(F)cc1)N2	0	10	2	-31	-21	3	x
Oc1ccccc1CNc1ccc(OC(F)(F)F)cc1	-26	8	21	33	33	42*	27
CCc1cc(=O)oc2cc(OC3CCCCC3=O)ccc12 (stereo not given)	-30	12	-2	5	35	43*	13
CCNC(=S)Nc1cc2oc3ccccc3c2cc1OC	4	2	-1	18	34	1	x
O=C(Cc1ccccc1)c1ccc(O)cc1O	4	x	x	x	x	x	x
CCC(=O)Nc1nc2ccccc2n1Cc1ccccc1	4	-2	6	10	8	28	x
O=C(Nc1sc2c(c1C(=O)c1ccc(Cl)cc1)CCCC2)c1cccnc1	x	32	14	23	32	41*	28
O=C(CNC(=O)c1ccc(Br)o1)NCc1ccc(F)cc1	1	-62	1	5	-3	-10	x
COC(=O)C1=C(C)OC(N)=C(C#N)C1c1c(C)nn(-c2ccccc2)c1Cl (stereo not given)	17	8	-1	36	43	40*	33*
COc1ccccc1NC(=O)c1ccc(COc2ccccc2OC)o1	2	3	-2	25	25	41*	3
